Laboratory results: PMC5540273 (PLoS ONE, 2017)

Assays:
Settings in all cases: concentration: 1 μM, replicates: in singlicate; n = 1
[1] = test system: CAMKK1
[2] = test system: CAMKK2
[3] = test system: CASK
[4] = test system: T1, CDC2L1
T1 construct: gene CDK11B

[5] = test system: CDC2L2
[6] = test system: T2, CDC2L5
T2 construct: gene CDK13

[7] = test system: T3, CDK11
T3 construct: gene CDK19

[8] = test system: CDK2
[9] = test system: CDK3
[10] = test system: CDK4-cyclinD1
[11] = test system: CDK4-cyclinD3
[12] = test system: CDK4
[13] = test system: CDK5
[14] = test system: CDK7
[15] = test system: CDK8
[16] = test system: CDK9
[17] = test system: CDKL1
[18] = test system: CDKL2
[19] = test system: CDKL3
[20] = test system: CDKL5
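Note: KINOMEscan kinase panel screen.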

Structure (SMILES) | %Inh [1] [%] | %Inh [2] [%] | %Inh [3] [%] | %Inh [4] [%] | %Inh [5] [%] | %Inh [6] [%] | %Inh [7] [%] | %Inh [8] [%] | %Inh [9] [%] | %Inh [10] [%] | %Inh [11] [%] | %Inh [12] [%] | %Inh [13] [%] | %Inh [14] [%] | %Inh [15] [%] | %Inh [16] [%] | %Inh [17] [%] | %Inh [18] [%] | %Inh [19] [%] | %Inh [20] [%]
Cc1ccc(C(=O)NCC(N)=O)cc1-n1c(C)cc(OCc2ccc(F)cc2F)c(Br)c1=O | 3 | 0 | 0 | 7 | 20 | 0 | 0 | 0 | 0 | 0 | 0 | 0 | 0 | 0 | 8 | 0 | 44 | 3 | 9 | 0
CNc1ncnc2[nH]ncc12 [SKF-18355] | 0 | 0 | 22 | 0 | 0 | 0 | 0 | 0 | 12 | 0 | 0 | 17 | 0 | 0 | 0 | 0 | 8 | 30 | 19 | 3
Fc1ccc(-c2ncn(CCCN3CCOCC3)c2-c2cccnc2)cc1 [SB-211743] | 0 | 0 | 6 | 0 | 0 | 0 | 0 | 0 | 16 | 0 | 0 | 1 | 0 | 8 | 0 | 0 | 28 | 0 | 0 | 0
COc1cc2c(cc1OC[C@@H](O)CO)ncc1c3ccc(C#N)cc3[nH]c21 | 60 | 22 | 0 | 0 | 0 | 0 | 20 | 0 | 19 | 0 | 0 | 4 | 17 | 99.5 | 15 | 0 | 12 | 0 | 8 | 0
CSc1ccc(-c2cc3ncnc(SCC(=O)O)c3s2)cc1 | 44 | 45 | 0 | 7 | 0 | 0 | 0 | 0 | 40 | 0 | 0 | 0 | 22 | 25 | 0 | 33 | 4 | 0 | 0 | 0
